# Shown are actives, neighbours in structure and some others; about 9.4% of the full set was active somewhere.
# AMA1 RON2 block: AMA1-RON2 (P. falciparum) interaction inhibition. AlphaScreen AMA1-biotinylated RON2 peptide binding. Potency, µM (series often up to 58.2 µM), for the others: at the highest dose activity change, negative = inhibition, most hits filed as inhibitors. 360,000 tested, 0.2% active;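 further: 0% = vehicle wells and -100% = peptide control; nearly all actives have a fitted effect of over 45% in size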
#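 AMA1 (3D7) with his tag at 25 nM final met compounds first, then biotinylated RON2 peptide at 25 nM; detection used donor plus acceptor beads, 10 µg/mL apiece, read by AlphaScreen after 30 min at room temperature.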
# Pf growth 96h: inhibits malaria parasite growth, 96 h | 320,000 tested, 6.9% active | P. falciparum luciferase reporter growth, 96 h | Potency, µM (titrated, usually from 28.7 µM), for the others: at the top dose activity change, negative = inhibition, hits mostly inhibitors | AID 504834; further: on the % scale 0 is the no-effect control and ±100 the full control effect
#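 Infected RBCs, 2% Hct / 0.05% parasitemia final; luciferase-reporter P. falciparum; cpd 96 h, 37 C, 5% CO2; luciferase detection reagent; luminescence.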
# SARS PLP yeast: SARS-CoV PLP inhibition in yeast | S. cerevisiae expressing SARS-CoV PLpro, growth rescue | Potency, µM (series often up to 32.9 µM), for inactives: at the top dose activity, positive = growth rescue, most hits filed as activators | 330,000 tested, 0.19% active | AID 485353; calls by dose curve; further: 0% is about no effect; nearly all actives have a fitted effect of over 55% in size
# Pf growth 48h: P. falciparum growth inhibition at 48 hours (one generation); Potency, µM (titrated, usually from 28.7 µM), without a hit: at the highest dose activity change, negative = inhibition, usual class: inhibitors; 310,000 tested, 5.9% active; P. falciparum luciferase growth in erythrocytes, 48 h; further: on the % scale 0 is the no-effect control and ±100 the full control effect
#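 Parasite viability was followed by luminescence of a genomically integrated firefly luciferase. Cultures held 0.1% parasitemia at 2% hematocrit (final), incubated under 5% CO2 at 37 C.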
# * = called active by the depositor; ? = inconclusive; . = no result given; [ ] = another dose, or the depositor's remark. Unless noted, the call rests on the fitted dose curve; in most records, active means well fitted curve in the direction sought with a large enough effect; inconclusive means small, poorly fitted or top-dose-only effect, or another doubt; inactive means no such curve, though single readings can be large; an effect the other way counts as inactive or inconclusive. Potency means the concentration at half of the fitted maximal effect.
SMILES,AMA1 RON2 block,Pf growth 96h,SARS PLP yeast,Pf growth 48h
CCCNS(=O)(=O)c1cccc(C(=O)OCc2cc(=O)oc3cc(OC)ccc23)c1,-3%,?,-4%,?
Cc1cc(NCCCn2ccnc2)n2nc(-c3ccc(Cl)cc3)cc2n1,-2%,20%,-2%,2.6µM*
O=C(c1ccc(F)cc1)N1CCN(Cc2ccccc2)CC1,-2%,-8%,2%,-12%
Cc1nc2ccc3nc(NC(=O)c4ccco4)sc3c2s1,33%,.,.,.
COCCN(CCOC)S(=O)(=O)c1ccc(C(=O)Nc2nc(C)c(C(C)=O)s2)cc1,0%,?,-15%,0%
O=[N+]([O-])c1cccc(/C([O-])=C(/C(=S)Nc2cccc3ccccc23)[n+]2ccccc2)c1,8%,?,-21%,9.3µM*
Cc1cccc(NC(=O)[C@@H](NC(=O)N2C[C@H]3C[C@@H](C2)c2cccc(=O)n2C3)C(C)C)c1,-1%,5.2µM*,5%,18%
COc1ccc(-c2cc(=O)oc3cc(OCc4nn[nH]n4)ccc23)cc1,-3%,4.7µM*,2%,37%
Cc1nn(C)c(Cl)c1CN1CCCC(CCC(=O)NCc2ccccc2F)C1 (centres undefined),15%,-13%,-1%,9%
Cc1ccc(C)c(-n2cc(CNCCc3cnccn3)c(-c3ccccc3)n2)c1,-3%,?,1%,7.4µM*
O=C(Nc1ccc(F)cc1F)N1CCN(C/C=C/c2ccccc2)CC1,-6%,?,-1%,.
Cc1c(Cl)cccc1NC(=S)NCCc1ccc(C(F)(F)F)cc1,49%,13µM*,-24%,6.6µM*
Cc1ccc(O)c2ncccc12,.,?,.,-19%
O=S(=O)(c1ccc(F)cc1)N1CCC(c2nc3ccccc3[nH]2)CC1,-4%,-19%,4%,?
Cc1[nH]c2ccccc2c1/C=C/c1nc2ccccc2c(=O)n1-c1cccc([N+](=O)[O-])c1,3%,3.7µM*,8%,2.1µM*
CC1Oc2ccccc2OC1C(=O)Nc1ccccn1 (centres undefined),-5%,10%,15%,5.9µM*
Oc1c(Br)cc(Br)cc1Oc1ccc(Br)cc1Br,.,15µM*,-74%,?
C[C@H](O)[C@@H]1CN2CCc3c([nH]c4ccccc34)[C@@H]2C[C@@H]1N(C)C(=O)c1ccco1,-2%,.,.,.
CCCCCCN(CCCCCC)C(=O)Cc1c(-c2ccc(F)cc2)[nH]c2ccccc12,4%,?,.,5.9µM*
O=C(NNC(=S)NCCc1ccccc1)c1ccc(Br)s1,94%,9.3µM*,0%,4%
CCN(CC(=O)NCc1cccs1)C(=O)c1ccc(-c2cccc(C(F)(F)F)c2)o1,-4%,9.3µM*,3%,?
COc1ccc(S(=O)(=O)N2CCOC23CCN(S(=O)(=O)c2ccc(C)cc2)CC3)cc1,-15%,?,0%,15µM*
COc1cccc(NC(=O)CCP(C)(=O)O)c1,-1%,?,2%,11%
Cc1ccc(Nc2c([N+](=O)[O-])c(=O)n(C)c3ccccc23)cc1,0%,1.7µM*,-2%,-19%
O=C(Nc1ncccn1)C12CC3CC(CC(C3)C1)C2,-10%,-4%,1%,-3%
SMILES,AMA1 RON2 block,Pf growth 96h,SARS PLP yeast,Pf growth 48h
COc1cc(/C=C(/C(=O)c2cccs2)c2nc3ccccc3[nH]2)ccc1O,26%,1.2µM*,-2%,2.1µM*
CN(C)c1cccc(CNC(=O)c2csc([C@@H]3C[C@H](O)[C@@H](CO)O3)n2)c1,7%,.,.,.
COc1ccc2c(c1)C(=NO)c1cc(OC)ccc1-2,-11%,.,-17%,15%
Cc1ccc(S(=O)(=O)NCC(C)NS(=O)(=O)c2ccc(C)cc2)cc1 (centres undefined),13%,2%,4%,4%
Cc1cc(NC(=O)c2ccc(Br)c(S(=O)(=O)N3CCCC3)c2)no1,-11%,.,0%,10µM*
CC1CC(C)CN(CCCNC(=O)CCNC(=O)Cn2cnc3ccccc3c2=O)C1 (centres undefined),10%,-5%,-7%,13%
O=C(NCC1CCCO1)c1cc2ccccc2[nH]1 (centres undefined),8%,?,5%,15%
Cc1cccc(C)c1OCCCCN1CCNCC1,-26%,25%,-4%,?
C=CCNC(=O)CN1CCC(n2nnc3cc(C(F)(F)F)ccc32)CC1,17%,180%,0%,-4%
CN1CCN(c2nc(N(C)C)oc(=O)c2C#N)CC1,-12%,0.0037µM*,1%,-13%
CCc1c(C)nc2cc(-c3ccccc3)[nH]n2c1=O,-3%,?,-8%,?
CCOc1cc2c(cc1OCC)-n1cccc1C(c1ccc(C)cc1C)NC2 (centres undefined),?,-11%,-2%,?
O=C1CCS/C(=N\N=C\c2ccc(Cl)cc2Cl)N1,4%,-6%,0%,-3%
COc1ccc(CC(=O)NNC(=O)CCc2ccccc2)cc1OC,41%,13µM*,-5%,51%
CCCCN(CCCC)NC(=O)c1ccccc1,4%,?,1%,18%
Cc1ccc(C#CC[N+](C)(C)CC#Cc2ccccc2)cc1,13%,5.9µM*,0%,2.3µM*
CC(C)CC(=O)Nc1ccc(C(=O)COc2ccc(-c3nnco3)cc2)cc1,11%,2.1µM*,0%,?
CCC(C)NC(=O)CSc1ccc(Cl)cc1 (centres undefined),?,3.3µM*,17%,53%
Cc1ccnc(SCc2cc(=O)c(OC(=O)c3cccs3)co2)n1,?,33%,0%,-20%
Cc1cc(N2CCCCC2)nc2ccccc12,-2%,-27%,-3%,18%
CC(C(=O)Nc1ccc2c(c1)OCCO2)c1ccc([N+](=O)[O-])cc1 (centres undefined),-3%,21%,12%,3.3µM*
COc1ccccc1OCC(O)Cn1c(=N)n(CCN2CCCCC2)c2ccccc21 (centres undefined),1%,-22%,11%,3.3µM*
CCOc1cc(C2NCc3ccccc3-n3cccc32)ccc1OC (centres undefined),-15%,23%,1%,?
COc1cc(-c2csc(NC3CCCCC3)n2)cc(OC)c1OC,-19%,?,-2%,12µM*
O=C(NCCCC(NC(=O)OCc1ccccc1)C(=O)O)OCc1ccccc1 (centres undefined),0%,6.6µM*,15%,4%
CCc1nnc(SCC(=O)Nc2ccc3c(c2)OCO3)n1CC,8%,?,1%,15%

# Screens from PubChem.
